# Screening data from PubChem.
# dFosB act: activators of mouse delta FosB homodimer; P13346; purified delta FosB, TAMRA-CDK5 oligo fluorescence polarization; percent of positive-control signal above neutral wells; actives 0.99% (n = 340,000); activation, % at 25 µM;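 active means mean activation above about 17%, with every replicate also reaching it, limit read from the data, passing the limit was not always enough; inconclusive means only one of the two conditions met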
# Target sequence (P13346 whole entry, looked up): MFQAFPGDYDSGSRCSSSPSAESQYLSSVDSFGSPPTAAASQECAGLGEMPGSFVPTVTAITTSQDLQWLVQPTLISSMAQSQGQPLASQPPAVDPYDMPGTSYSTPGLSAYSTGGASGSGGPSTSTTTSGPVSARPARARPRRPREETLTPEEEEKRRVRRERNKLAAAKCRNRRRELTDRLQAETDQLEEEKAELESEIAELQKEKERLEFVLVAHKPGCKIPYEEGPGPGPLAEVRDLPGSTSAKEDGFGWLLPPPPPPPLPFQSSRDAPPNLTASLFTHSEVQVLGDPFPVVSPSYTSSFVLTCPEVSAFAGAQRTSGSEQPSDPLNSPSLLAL
# MEKK3 PB1 HTS: raises or lowers MEK5 binding to the human MEKK3 PB1 domain; Q99759; bead-based flow cytometry, Alexa488-MEK5 binding to MEKK3; actives lie on both sides; 0 = blocked by unlabeled MEK5, 100 = vehicle; actives 1.4% (n = 290,000); AID 1529; binding response (% of control), % at 10 µM;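 active means binding response more than 3 SD above or below the average of its plate-row segment, actives on both sides; inconclusive means wells at one plate position flagged as instrument error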;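 further: Alexa488 bead fluorescence after subtracting the streptavidin-only scavenger bead signal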
# MEKK2wt PB1 HTS: raises or lowers MEK5 binding to wildtype human MEKK2 PB1 domain; Q9Y2U5; bead flow cytometry, Alexa488-MEK5 binding to MEKK2 WT; actives lie on both sides; binding response (% of control), % at 10 µM; actives 1.1% (n = 290,000); AID 1531; in the data active means binding response below about 67% or above about 130%; inconclusive means no clear call, values can overlap the other calls; inactive means in between
# DNA FID counter: displaces DNA intercalator in HCV helicase counter-screen; DNA fluorescent intercalator displacement, fluorescence; inhibition, % at 7.9 µM; actives 0.17% (n = 290,000); AID 1845; in the data active means inhibition above about 37%;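 further: 0% = vehicle and 100% = reference compound; higher means more ethidium bromide displaced from hairpin DNA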
# MEKK2mut PB1 HTS: signal of MEK5 binding to mutant human MEKK2 PB1 domain. percent response, % at 10 µM. bead flow cytometry, Alexa488-MEK5 binding to MEKK2 mutant. AID 1530. actives 0.35% (n = 290,000); in the data active means percent response above about 24%, passing the limit was not always enough
# * marks the source's active call; other numbers are inactive results; ? = inconclusive; . = no result shown; [ ] = dose if it differs, or a comment. Sampled rows, rich in hits. Any-hit rate of the full collection: about 2.9%.
SMILES,dFosB act,MEKK3 PB1 HTS,MEKK2wt PB1 HTS,DNA FID counter,MEKK2mut PB1 HTS
COc1ccc(/C=N/NC(=O)CCSc2nc3ccccc3s2)cc1OC,0,95,98,-16,-2
Cc1ccc(OC(=O)c2ccc([N+](=O)[O-])cc2Cl)cn1,-9,104,106,-1,9
COc1cc(/C=C/c2sc3ccccc3[n+]2CCCS(=O)(=O)[O-])ccc1O,241*,81,76,-52,-17
Cc1ccc2c(c1)C1CCCC3C1N2CC(=O)N3Cc1ccccc1 (stereo unspecified),.,100,18*,-18,18
Cc1ccc(NC(=O)Cn2nnc(C(=O)NCc3ccc4c(c3)OCO4)c2N)cc1,-4,105,104,-15,1
Cc1ccc(C(C)C)c(OCc2nn(CC(=O)c3ccc(OC(F)F)cc3)c3[n+]2CCCCC3)c1,-12,114,217*,37*,47
O=C(NNC(=O)c1ccc2c(=O)n3c(nc2c1)CCC3)c1cccc(Cl)c1,-7,.,.,.,.
O=C(CN1CCN(S(=O)(=O)c2ccccc2)CC1)Nc1ccccc1Cl,-17,106,107,-32,6
CC(C)c1nc(SCC(=O)Nc2c[nH]c(=O)[nH]c2=O)c2cnn(-c3ccccc3)c2n1,153*,76,82,-2,-14
CN(C)C1=C(Cl)C(=O)N(c2ccc(Cl)c(Cl)c2)C1=O,24*,84,79,0,-23
CCC(/C=C1\Oc2ccc(OC)cc2N1C)=C\c1sc2ccccc2[n+]1CCCS(=O)(=O)[O-],26*,.,.,.,.
Cc1ccc(C(=O)N/C(=C\c2ccc(-c3cccc([N+](=O)[O-])c3)o2)C(=O)NCCCN2CCOCC2)cc1,9,101,113,44*,2
Cc1cc(N2CCCC2)c(C)cc1C=O,3,95,-46*,-1,-6
C(C#CCCCCCCCCC[n+]1ccccc1)#CCCCCCCCCC[n+]1ccccc1,49*,112,274*,43*,56*
CCn1c(C)c(C)c2cc(C(=O)NCCN3CCCCCC3)ccc21,0,105,145*,5,19
CC1(C)c2ccccc2N2CC(=O)N(CC(N)=O)C21C (stereo unspecified),40*,93,101,-36,0
CC(C)(C)NC(=O)NC(=O)CN1CCN(S(=O)(=O)/C=C/c2ccccc2)CC1,-6,99,100,-36,-4
O=C(CCN1C(=O)/C(=C/c2ccccc2Cl)SC1=S)NC1C=CS(=O)(=O)C1 (stereo unspecified),28*,97,95,-21,-7
CCCCNc1n[n+](C)c(-c2cccc(C)c2)s1,.,105,106,.,1
CN(C(=O)CN1C(=O)c2cc(Cl)c(Cl)cc2C1=O)C1CCS(=O)(=O)C1 (stereo unspecified),-1,.,.,.,.
CC1(C)CC(=O)C=C(c2cccs2)C1,-2,100,100,.,4
Cc1ccc(S(=O)(=O)N2CCN(C(=O)COC(=O)c3ccc(Cl)nc3)CC2)c(C)c1,32*,.,.,.,.
O=C(N/N=C/c1cccc2cccnc12)c1ccccc1O,-7,107,102,-7,11
COc1ccc(CCOC(=O)c2ccc(N)c([N+](=O)[O-])c2)cc1,-4,91,90,10,-9
O=C(NNC(=S)NC(=O)c1cccnc1)c1ccc(F)cc1,5,95,90,-3,-8
SMILES,dFosB act,MEKK3 PB1 HTS,MEKK2wt PB1 HTS,DNA FID counter,MEKK2mut PB1 HTS
COc1cc(C2NCCc3c2[nH]c2ccccc32)ccc1OC(C)C (stereo unspecified),.,87,91,37*,-13
COc1ccccc1NS(=O)(=O)c1ccc(O)c(C(=O)OCC(=O)Nc2ccccc2F)c1,-12,100,95,-14,2
COc1ccc(NC(=O)CC(Cc2ccccc2)C(=O)O)cc1 (stereo unspecified),0,92,90,-5,-8
COc1ccc(Cn2c(-c3ccc(OC)cc3)nc3ccccc32)cc1,-5,98,97,-24,2
Cc1ccc(Cc2c(C)nc3nc(SCC(=O)NCCCN4CCCCCC4)nn3c2C)cc1,.,103,234*,24,37*
Cn1c(N2C(=O)CC(Cc3ccccc3)C2=O)nc2ccccc21 (stereo unspecified),9,88,101,-3,8
CC(C)CNC1=CC(=O)CC(c2ccco2)C1 (stereo unspecified),6,96,97,-15,-3
Cc1ccc(S(=O)(=O)Nc2ccc(F)cc2)cc1C(=O)N1CCOCC1,5,.,.,.,.
COc1cccc(/C=N\NC(=O)c2ccc(Cn3cc(Br)c([N+](=O)[O-])n3)o2)c1O,24*,109,103,-4,-8
COc1ccccc1C1(O)C(=O)Nc2ccccc21 (stereo unspecified),6,100,106,1,4
O=[N+]([O-])c1ccc(/C=N/Nc2nc(N3CCOCC3)nc(N3CCOCC3)n2)cc1,4,98,94,-7,-1
OC(CNCCc1ccc(C(F)(F)F)cc1)COc1cccc2ccccc12 (stereo unspecified),-14,106,156*,20,7
CCc1ccc2nc(N(CCN(C)C)C(=O)c3ccc4ccccc4c3)sc2c1,22*,105,133,-1,23
O=C(/C=C/c1cccc(F)c1)OCC(=O)N1CCc2ccccc21,6,.,.,.,.
C#CCOCCOCCOCCNc1nc(N2CCN(C(=O)[C@H]([C@@H](C)CC)n3cc([C@@H](N)CO)nn3)CC2)nc(N2CCN(C(=O)[C@H](Cc3ccc(O)cc3)n3cc([C@@H](N)CC(C)C)nn3)CC2)n1,-4,75,116,41*,3
Cc1[nH]c2ccccc2c1/C=C/C(=O)c1ccccc1,-11,150*,16*,2,180*
Cc1cc(-c2csc(N)n2)c(C)n1CCC(C)C,-2,101,59*,-10,-2
COc1ccccc1Oc1nnnn1-c1ccc(C(N)=O)cc1,3,101,104,-2,4
COc1ccccc1NC(=O)COC(=O)c1ccc(S(=O)(=O)N2CCCCCC2)cc1,-2,.,.,.,.
